Assay results published in PubChem BioAssay AID504796 (The Scripps Research Institute Molecular Screening Center, 2011).
Some of the results follow. Unmarked numbers belong to inactive results. Calls of active or inactive are those of the source. Cut-off read from the data, not from the text of the source: active = activation above about 20%; inactive = the rest.

experiment: fluorescence polarization artefacts, biochemical, artefact control for PKA-R2B activator project (AID 504796); conditions: FP artifact counterscreen, at 11.4 µM, stronger effect = higher value;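 note: Cy5 labelled IP20 peptide probe with compound but no PKA protein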

Row | Structure (SMILES) | activation
1 | O=S(=O)(NCCNS(=O)(=O)c1ccccc1)c1ccccc1 | 4.68%
2 | O=C(O)C1=C(C(=O)O)C2CCC1C2 | 5.92%
3 | COc1cccc(Nc2nnc(SCC(=O)N3CC(C)OC(C)C3)s2)c1 (stereo not drawn) | 1.43%
4 | O=C(CCCN1C(=O)c2cccc3cccc(c23)C1=O)N1CCN(Cc2ccc3c(c2)OCO3)CC1 | 1.66%
5 | COc1ccc([N+](=O)[O-])cc1C1NN=C(c2cccc3ccccc23)S1 (stereo not drawn) | 4.38%
6 | CC(C)(C)c1nnc(N/N=C/c2ccc(O)cc2)n(N)c1=O | 1.05%
7 | COc1ccc(C/C(C)=N/NC(=O)c2ccncc2)cc1 | 1.96%
8 | CC(C)(C)c1ccc(C(=O)N2CCC(C(=O)N3CCCCC3)CC2)cc1 | 4.67%
9 | N#Cc1ccccc1CN1C(=O)S/C(=C/c2cccn2-c2cccc(C(=O)O)c2)C1=O | 19.3% (active)
10 | O=C(CNC(=O)c1ccccc1)NCC(=O)OCC(=O)c1ccccc1 | 9.84%
11 | CCCC(=O)Nc1ncnc2c1ncn2[C@@H]1O[C@@H]2OP(=O)(O)OC[C@H]2[C@H]1OC(=O)CCC | 0.15%
12 | O=C(CN(C(=O)CCC(=O)Nc1nccs1)c1ccc(F)cc1)NCc1ccc2c(c1)OCO2 | -1.45%
13 | COc1ccc(CC(NC(C)=O)C(=O)NC2CCN(C(=O)c3ccc(Cl)cc3)CC2)cc1 (stereo not drawn) | 3.95%
